Source: PubChem BioAssay
NS1 inh = influenza NS1 inhibition | Potency, µM (series often up to 46.1 µM), for the others: at the highest dose activity, positive = more growth | 270,000 tested, 0.4% active; note: potency is the fitted concentration of half-maximal effect; actives are rising curves; nearly all actives have a fitted effect of over 50% in size
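Growth recovery, yeast-based: influenza A NS1 expressed in S. cerevisiae causes slow growth, and suppressors are detected by OD600. The parent strain without NS1 is used as positive control.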
CHX counter = counter-screen for Shiga toxin inhibitors: cycloheximide protein synthesis inhibition | 300,000 tested, 12% active | max response, % | cell reporter, cycloheximide protein synthesis inhibition counterscreen; in the data active = max response mostly above about 13%, no sharp cut-off; inactive = mostly below about 14%; note: read at 38.3 µM for the half of the compounds with a filed dose; 0% is about no effect
Pf growth 96h = inhibits malaria parasite growth, 96 h; AID 504834; P. falciparum luciferase reporter growth, 96 h; Potency, µM (top dose mostly 28.7 µM), for the others: at the highest dose activity change, negative = inhibition, hits mostly inhibitors; 320,000 tested, 6.9% active; active = well fitted inhibition curve with a large enough effect; inconclusive = small, poorly fitted or top-dose-only effect, or another doubt; inactive = no such curve, though single readings can be large or run the other way; note: potency is the fitted concentration of half-maximal effect; % is set by controls: 0 for no effect and ±100 for the full control effect
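Parasite growth measured via integrated firefly luciferase reporter in P. falciparum. Infected erythrocytes at 2% hematocrit, 0.05% parasitemia final were treated 96 hours at 37 C under 5% CO2, and luminescence was read.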
Shiga inhibitor = Shiga toxin inhibition. inhibition, % at 38.7 µM. Vero cells, Shiga toxin protein synthesis inhibition reporter. AID 2315. 290,000 tested, 9.2% active; in the data active = inhibition mostly above about 28%, no sharp cut-off; inactive = mostly below about 43%; note: 0% is about no effect
Pf growth 48h = inhibits P. falciparum growth in the first generation, 48 h; AID 504832; P. falciparum luciferase growth in erythrocytes, 48 h; 310,000 tested, 5.9% active; Potency, µM (titrated, usually from 28.7 µM), without a hit: top-dose activity change, negative = inhibition, hits mostly inhibitors; active = well fitted inhibition curve with a large enough effect; inconclusive = small, poorly fitted or top-dose-only effect, or another doubt; inactive = no such curve, though single readings can be large or run the other way; note: potency is the fitted concentration of half-maximal effect; % is set by controls: 0 for no effect and ±100 for the full control effect
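Erythrocytes infected with P. falciparum carrying an integrated firefly luciferase reporter (2% hematocrit, 0.1% parasitemia final) were exposed to compounds in RPMI 1640 with 0.5% Albumax at 37 C, 5% CO2. Growth inhibition was scored as reduced luminescence.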
SARS PLpro yeast = inhibitors of SARS-CoV papain-like protease in yeast | S. cerevisiae expressing SARS-CoV PLpro, growth rescue | Potency, µM (titrated, usually from 32.9 µM), for inactives: top-dose activity, positive = growth rescue, actives largely listed as activators | 330,000 tested, 0.19% active | AID 485353; note: potency is the fitted concentration of half-maximal effect; 0% is about no effect; nearly all actives have a fitted effect of over 55% in size
An asterisk follows results filed as active; i = inactive; ? = inconclusive; . = no result shown; + = active, no number; [ ] = remark or other dose. Sampled rows, rich in hits. Any-hit rate of the full collection: about 21%. Unless noted, calls come from the whole dose curve.

SMILES | NS1 inh | CHX counter | Pf growth 96h | Shiga inhibitor | Pf growth 48h | SARS PLpro yeast
CCc1ccccc1N(C(=O)c1snc(C(N)=O)c1N)C(C(=O)NCC1CCCO1)c1c[nH]c2ccccc12 (stereo unspecified) | -0.5% | -1.7 | 35.4% | -5.4 | ? | 0.5%
Cc1cc(NC(=O)COC(=O)CCNS(=O)(=O)c2c(Cl)cccc2Cl)no1 | . | -2.7 | 32.9% | -13.3 | 4.3% | 3.0%
Cc1ccc(S(=O)(=O)N2c3ccccc3NC(=O)C2CC(=O)Nc2ccccc2)cc1 (stereo unspecified) | -11.9% | -0.8 | 11.7µM* | 9.8 | ? | -0.8%
O=C(NCCCCNC(=O)c1c(F)c(F)c(F)c(F)c1F)c1c(F)c(F)c(F)c(F)c1F | 6.9% | -1.8 | -18.4% | -5.2 | -27.2% | -15.3%
CC/C(=N/NC(=O)c1ccccc1)c1ccc(OCCN2CCOCC2)cc1 | 18.7% | 70.4* | 49.1% | 80.1* | 71.8% | 2.6%
Brc1ccc(C2C3=C(Nc4ncnn42)c2ccccc2OC3c2ccncc2)cc1 (stereo unspecified) | 6.8% | 1.2 | . | -11.2 | 13.1µM* | 3.2%
O=C(Nc1nccs1)c1ccc[nH]c1=O | 14.8% | 25.3* | 9.3% | . | 42.0% | 3.2%
COc1ccccc1-c1cnn2c(NCCc3ccccc3)cc(C)nc12 | -7.6% | 33.8* | 45.7% | 75.0* | 38.3% | -2.4%
CC(C(=O)NC1CCCC1)N1C(=O)c2cccc3cccc1c23 (stereo unspecified) | -5.7% | -1.1 | 2.33µM* | 11.0 | ? | -2.8%
O=C(CCCNC(=O)c1ccc(Cl)cc1)Nc1ccc(F)c(S(=O)(=O)N2CCOCC2)c1 | . | . | -27.4% | . | ? | -1.3%
Cn1c2ccccc2c2cc([N+](=O)[O-])ccc21 | 2.4% | -2.3 | 12.4% | 26.3 | 19.8% | -0.9%
C=Cn1cc[n+](CC(=O)c2cc(C(C)(C)C)c(O)c(C(C)(C)C)c2)c1 | -7.4% | -1.0 | 2.08µM* | 1.3 | 6.57µM* | 7.4%
CC(C(=O)N1CCN(Cc2ccc3c(c2)OCO3)CC1)n1cc([N+](=O)[O-])cn1 (stereo unspecified) | -4.6% | -5.2 | 2.7% | -5.5 | 9.0% | 1.6%
O=C(Nc1ccc(N2CCOCC2)c(Cl)c1)c1ccco1 | -34.7% | 33.7* | -118.7% | 46.2 | 2.2% | -14.1%
CC(C)Oc1cccc(-c2cc(C(=O)N3CCN(S(C)(=O)=O)CC3)c3ccccc3n2)c1 | -24.8% | 36.7* | ? | 57.5 | ? | -0.1%
O=C(CCN1CCc2ccccc2C1)Nc1cccc(F)c1 | -7.8% | -0.8 | 4.15µM* | 14.0 | 2.3% | -2.2%
Cc1ccc(OCCC(=O)N(CCC(C)C)c2c(N)n(Cc3ccccc3)c(=O)[nH]c2=O)cc1 | . | . | ? | . | 10.4µM* | -0.8%
CC(=O)NC(=S)Nc1ccc(S(=O)(=O)Nc2ncccn2)cc1 | -2.0% | 1.1 | -5.5% | -9.0 | 1.3% | -0.5%
Cc1ccc(-n2c(C)cc(/C=N/Nc3ccc([N+](=O)[O-])cn3)c2C)cc1 | 15.8% | 39.3* | 13.2% | 58.9* | 3.5% | -4.1%
O=C(Nc1cccnc1)c1cc(F)c(F)cc1Cl | . | -5.6 | 19.0% | -5.0 | 23.7% | 2.5%
Cn1nc(C(=O)NCCc2ccc(S(N)(=O)=O)cc2)c2ccccc2c1=O | 4.7% | -3.5 | 18.4% | -6.9 | 34.4% | -0.3%
CN(CC(=O)NCc1cccnc1)S(=O)(=O)c1ccccc1 | 2.0% | -0.4 | 0.8% | -14.6 | 14.4% | 2.0%
O=C(CSc1nccn1-c1ncc(C(F)(F)F)cc1Cl)c1ccc(Br)cc1 | -146.2% | 30.6* | 86.7% | 102.3 | 49.8% | -3.2%
CC(C)(C)c1ccc(-c2nc(C#N)c(N3CCC(C(N)=O)CC3)o2)cc1 | 7.2% | 8.1 | ? | 1.4 | ? | -2.8%
O=C(NNC(=O)c1cccnc1Cl)c1ccc(F)cc1 | 0.3% | 2.5 | 23.7% | -3.2 | 11.8% | -5.0%
SMILES | NS1 inh | CHX counter | Pf growth 96h | Shiga inhibitor | Pf growth 48h | SARS PLpro yeast
CC(C)(C)c1cc(NCc2ccccn2)n2ncc(-c3ccccc3)c2n1 | -50.7% | 51.1* | ? | 96.8* | ? | -6.0%
CN(C)S(=O)(=O)c1ccc(C(=O)Nc2cccc(C(=O)O)c2)cc1 | -2.0% | -2.1 | . | -15.0 | 61.6% | .
O=C(Nc1nccs1)c1ccc2ccccc2c1 | -27.9% | 51.8* | -17.5% | 78.9* | 15.3% | 2.3%
CCCCCCNC(=O)N[C@@H](C(=O)NCCC[C@H]1CN2C(=NC[C@@H]2Cc2ccccc2)N1CCc1cccc(OC)c1)C(C)C | -5.9% | 0.4 | 1.31µM* | -10.3 | 13.1µM* | -6.5%
COc1cc(NC(=O)c2cc([N+](=O)[O-])ccc2NC(=O)CN2CCN(c3ccccn3)CC2)cc(OC)c1 | 4.3% | -0.9 | ? | -5.0 | 14.5% | 0.8%
COc1ccc2ccccc2c1-c1csc(N)n1 | 2.1% | 12.8 | ? | 3.4 | 10.8% | 0.1%
CCOc1ccc(C(=O)C(C)OC(=O)c2cnc(C)cn2)cc1 (stereo unspecified) | . | . | 13.2% | . | 7.1% | -14.2%
Cc1cc2nn(-c3ccccc3)nc2cc1NC(=O)c1cccs1 | -4.2% | 22.4* | ? | + | 20.4% | -0.1%
Cc1cccc(C)c1NC(=O)CSc1nnc(Cc2ccccc2)o1 | -1.2% | -2.1 | 11.7µM* | 12.9 | -16.8% | 2.2%
CCN(CC(=O)Nc1c(F)cccc1F)C(=O)Cc1ccc2c(c1)OCCO2 | . | . | -28.3% | . | -24.5% | -1.8%
COC(=O)c1ccccc1NC(=O)COC(=O)c1ccccc1N=Nc1ccc(N(C)C)cc1 | 3.9% | 17.1 | 9.28µM* | 16.2 | ? | -1.1%
C=CC[C@H]1CC(C)=C[C@H](CC=C)N1 | . | 2.0 | ? | 3.1 | 0.928µM* | 0.8%
COc1ccc([C@]23Cc4cc(OC)c(OC)cc4C(O2)c2c(c4ccccc4oc2=O)O3)cc1 | 9.5% | -2.8 | ? | i | 31.2%[5.75 µM] | -8.7%[6.58 µM]
CC1CC=CC2C1C(=O)N(Cc1ccccc1)C2c1ccoc1 (stereo unspecified) | . | 12.9 | . | -0.8 | . | .
COc1ccc(-c2cc3c(=O)n(CC(=O)NCc4cccnc4)ncn3n2)cc1 | -6.8% | 27.5* | 14.7µM* | 37.1* | 198.3% | 6.9%
CC(=O)Nc1ccc(SCCN2CCN(CC(C)C)CCC2=O)cc1 | . | -5.1 | . | -4.6 | . | .
COCCCN(C(=O)C(C)Oc1ccc(Br)cc1)c1c(N)n(Cc2ccccc2)c(=O)[nH]c1=O (stereo unspecified) | . | . | ? | . | 13.1µM* | -3.9%
O=C(Nc1nccs1)c1cccnc1Cl | 7.3% | -2.1 | 2.6% | 3.0 | . | 0.0%
Cc1ccccc1Nc1nc(N)nc(CSc2nc3ccccc3c(=O)n2CCCO)n1 | -5.5% | -2.1 | . | 21.9 | 7.38µM* | 2.4%
CC(C)c1ccc(C2=C(O)c3ccccc3C(=O)C2=O)cc1 | -16.3% | -2.5 | 163.6% | 9.8 | 1.47µM* | -92.2%
COc1ccc(C2=NN(S(=O)(=O)c3ccccc3)C(c3ccccc3)C2)cc1 (stereo unspecified) | 12.1% | 3.2 | 6.57µM* | 34.0 | ? | 0.1%
C=C(C)c1cccc(C(C)(C)NC(=O)NCc2ccncc2)c1 | 1.1% | -0.2 | ? | 18.7 | 13.1µM* | 0.1%
O=C(Nc1cccnc1)c1cc(-c2ccc(Cl)cc2)on1 | . | 39.6* | 91.1% | 152.4* | 230.7% | -2.5%
